According to PubChem BioAssay (NCATS):
Results filed as inconclusive are left out. The source made the active and inactive calls. Calls follow the shape of the dose curve; as a rule, active = well fitted curve in the direction sought with a large enough effect; inconclusive = small, poorly fitted or top-dose-only effect, or another doubt; inactive = no such curve, though single readings can be large; an effect the other way counts as inactive or inconclusive.

Columns and labels:
[1] = qHTS of pediatric cancer cell lines to identify multiple opportunities for drug repurposing: Primary screen for SJ-GBM2 cells (AID 1347091); also: potency is read from the fitted curve at half-maximal effect
Summary of the method: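 Eight- or eleven-point concentration series, 48 h treatment at 37 degrees C in growth media; readout CellTiter-Glo luminescence. Potency and efficacy were taken from the concentration-response curves.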

[2] = qHTS of pediatric cancer cell lines to identify multiple opportunities for drug repurposing: Primary screen for SK-N-MC cells (AID 1347093); also: potency is read from the fitted curve at half-maximal effect
Summary of the method: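 Metabolically active cells were quantified by ATP-dependent luminescence (CellTiter-Glo, 15 min at room temperature) following 48 h treatment. Cells had been plated at 500-1,000 per well and settled for 5 h beforehand.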

[3] = qHTS of pediatric cancer cell lines to identify multiple opportunities for drug repurposing: Primary screen for BT-37 cells (AID 1347094); also: potency is read from the fitted curve at half-maximal effect
Summary of the method: (§1)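 Plated cells (500-1,000 per well, growth media) were allowed to settle for 5 hours, treated with compound dilutions for 48 hours, then lysed with CellTiter-Glo for 15 min at room temperature before luminescence reading.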

[4] = qHTS of pediatric cancer cell lines to identify multiple opportunities for drug repurposing: Primary screen for NB-EBc1 cells (AID 1347095); also: potency is read from the fitted curve at half-maximal effect
Summary of the method: as §1

[5] = qHTS of pediatric cancer cell lines to identify multiple opportunities for drug repurposing: Primary screen for U-2 OS cells (AID 1347096); also: nearly all actives have a fitted effect of over 50% in size
Summary of the method: (§2)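 Cells (500-1,000/well) in growth media were settled 5 h at 37 degrees C, then given compounds for 48 h. Viability was read as CellTiter-Glo luminescence. Primary runs used MIPE at 11 points (0.78 nM-46 µM) and NPC at 8 points (0.59 nM-46 µM); follow-ups used 11 points.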

[6] = qHTS of pediatric cancer cell lines to identify multiple opportunities for drug repurposing: Primary screen for Saos-2 cells (AID 1347097); also: nearly all actives have a fitted effect of over 40% in size; also: potency is read from the fitted curve at half-maximal effect
Summary of the method: as §1

[7] = qHTS of pediatric cancer cell lines to identify multiple opportunities for drug repurposing: Primary screen for SK-N-SH cells (AID 1347098); also: nearly all actives have a fitted effect of over 65% in size; also: potency is read from the fitted curve at half-maximal effect
Summary of the method: (§3)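 Cells (500-1,000/well) rested 5 h, then received compounds for 48 h; metabolically active cells were measured by CellTiter-Glo luminescence. Final concentrations spanned up to 46 µM (MIPE, 11-point) or 0.59 nM-46 µM (NPC, 8-point) in primary screens, 11-point in follow-ups.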

[8] = qHTS of pediatric cancer cell lines to identify multiple opportunities for drug repurposing: Primary screen for NB1643 cells (AID 1347099); also: nearly all actives have a fitted effect of over 50% in size; also: potency is read from the fitted curve at half-maximal effect
Summary of the method: as §1

[9] = qHTS of pediatric cancer cell lines to identify multiple opportunities for drug repurposing: Primary screen for LAN-5 cells (AID 1347100); also: potency is read from the fitted curve at half-maximal effect
Summary of the method: as §2

[10] = qHTS of pediatric cancer cell lines to identify multiple opportunities for drug repurposing: Primary screen for BT-12 cells (AID 1347101); also: nearly all actives have a fitted effect of over 25% in size; also: potency is read from the fitted curve at half-maximal effect
Summary of the method: as §3

[11] = qHTS of pediatric cancer cell lines to identify multiple opportunities for drug repurposing: Primary screen for Rh18 cells (AID 1347102); also: nearly all actives have a fitted effect of over 65% in size
Summary of the method: as §2

[12] = qHTS of pediatric cancer cell lines to identify multiple opportunities for drug repurposing: Primary screen for OHS-50 cells (AID 1347103); also: nearly all actives have a fitted effect of over 40% in size; also: potency is read from the fitted curve at half-maximal effect
Summary of the method: as §3

[13] = qHTS of pediatric cancer cell lines to identify multiple opportunities for drug repurposing: Primary screen for RD cells (AID 1347104); also: nearly all actives have a fitted effect of over 55% in size; also: potency is read from the fitted curve at half-maximal effect
Summary of the method: as §1

[14] = qHTS of pediatric cancer cell lines to identify multiple opportunities for drug repurposing: Primary screen for MG 63 (6-TG R) cells (AID 1347105); also: nearly all actives have a fitted effect of over 50% in size; also: potency is read from the fitted curve at half-maximal effect
Summary of the method: as §1

[15] = qHTS of pediatric cancer cell lines to identify multiple opportunities for drug repurposing: Primary screen for control Hh wild type fibroblast cells (AID 1347106);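 also: series mostly up to about 46 µM; a drop in luminescence marks cytotoxicity and a rise apparent proliferation; nearly all actives have a fitted effect of over 55% in size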
Summary of the method: as §2

[16] = qHTS of pediatric cancer cell lines to identify multiple opportunities for drug repurposing: Primary screen for Rh30 cells (AID 1347107); also: series mostly up to about 46 µM; nearly all actives have a fitted effect of over 75% in size
Summary of the method: as §2

[17] = qHTS of pediatric cancer cell lines to identify multiple opportunities for drug repurposing: Primary screen for Rh41 cells (AID 1347108); also: nearly all actives have a fitted effect of over 70% in size; also: potency is read from the fitted curve at half-maximal effect
Summary of the method: as §1

Measured: Potency

CC(=O)Oc1ccccc1C(=O)O
not listed: [16] | [17]
inactive: all other assays above

O=C(O)[C@@H](c1ccc(OCc2ccc3ccccc3n2)cc1)C1CCCC1
not listed: [4] | [8] | [12] | [17]
inactive: all other assays above

N[C@@H]1CONC1=O
inactive: all assays above

Cc1cc(Nc2nc(N[C@@H](C)c3ncc(F)cn3)ncc2Cl)n[nH]1
active: [1] 23.5 µM | [2] 3.72 µM | [3] 15.3 µM | [4] 18.7 µM | [6] 26.4 µM | [7] 15.2 µM | [8] 1.32 µM | [10] 34.3 µM | [12] 15.3 µM | [13] 16.6 µM | [14] 11.8 µM | [17] 9.35 µM
inactive: [15] | [16]

CCn1c(-c2nonc2N)nc2cnc(Oc3cccc(NC(=O)c4ccc(OCCN5CCOCC5)cc4)c3)cc21
inactive: [4] | [5] | [11] | [14] | [15]
active: [1] 0.235 µM | [2] 7.43 µM | [6] 0.662 µM | [9] 2.96 µM | [10] 6.11 µM | [12] 15.3 µM

CC(C)OC(=O)C1=CN(C(=O)c2ccc(F)c(F)c2)CC(C)(C)c2c1[nH]c1ccccc21
active: [2] 26.4 µM
not listed: [6] | [8]
inactive: all other assays above

O=C(Nc1ccc(F)c(C(F)(F)F)c1)Nc1nnc(-c2ccncc2)s1
active: [2] 20.9 µM
inactive: [1] | [3] | [5] | [6] | [9] | [11] | [12] | [15] | [17]
